Bioassay records from PubChem.
FBA Mtb inh = inhibits M. tuberculosis FBA enzyme; P9WQA3; inhibition, % at 1 µM; 360,000 compounds, 2.3% hits; AID 588726; purified M. tuberculosis FBA, fluorescence read-out; in the data active = inhibition above about 27%;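 also: 0% = vehicle and 100% = reference inhibitor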
Target sequence (P9WQA3 whole entry, looked up): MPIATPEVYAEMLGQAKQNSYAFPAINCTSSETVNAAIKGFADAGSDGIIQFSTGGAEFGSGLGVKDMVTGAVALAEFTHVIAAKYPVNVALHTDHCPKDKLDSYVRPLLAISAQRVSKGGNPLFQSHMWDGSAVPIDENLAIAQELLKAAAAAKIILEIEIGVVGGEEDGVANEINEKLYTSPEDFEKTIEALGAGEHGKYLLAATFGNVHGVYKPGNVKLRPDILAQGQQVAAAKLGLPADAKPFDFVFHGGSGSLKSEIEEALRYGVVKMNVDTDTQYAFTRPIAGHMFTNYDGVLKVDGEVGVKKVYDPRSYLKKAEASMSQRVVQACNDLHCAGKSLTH
Vc quorum ag-1 = quorum light induction in luxS cqsA deficient V. cholerae; AID 588436; 350,000 compounds, 0.16% hits; V. cholerae BH1578 lux reporter, luminescence, 6 h; activation, % at 18.7 µM; in the data active = activation mostly above about 9.7%, no sharp cut-off
RecA splice inh = blocks M. tuberculosis RecA intein splicing; P9WHJ3; cell-free RecA intein splicing, fluorescence; inhibition, % (test concentration not listed); 290,000 compounds, 0.75% hits; in the data active = inhibition above about 30%;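 also: 0% = vehicle wells and 100% = reference inhibitor control wells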
Mtb UGM inh = inhibitors of M. tuberculosis UDP-galactopyranose mutase | purified UGM, fluorescence polarization probe displacement | inhibition, % at 10 µM | 320,000 compounds, 0.06% hits; in the data active = inhibition above about 10%, passing the limit was not always enough
GDH-TPI counter = GDH-TPI coupled enzyme inhibition counter-screen; GDH-TPI coupled enzyme counterscreen, NADH absorbance; inhibition, % at 4.8 µM; 360,000 compounds, 1.2% hits; in the data active = inhibition above about 30%;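 also: 0% = DMSO wells and 100% = wells lacking the enzyme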
Rv3671c protease = inhibitors of M. tuberculosis serine protease Rv3671c | P9WHR9 | inhibition, % at 5.96 µM | 320,000 compounds, 0.048% hits | AID 2606; in the data active = inhibition above about 38%;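 also: extracellular domain of Rv3671c used as enzyme; 0% = enzyme with DMSO and 100% = no enzyme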
Vc quorum ag-2 = inducers of V. cholerae quorum light production without autoinducers; activation, % at 50 µM; shares compounds with Vc quorum ag-1; V. cholerae BH1578 lux reporter, luminescence, 6 h; 620 tested, under 10 active; call rule not given here
* hit, by the source's call. This is a sample that favours compounds with a hit; in the whole collection about 4.1% have one here.

Cc1ccc(CNC(=O)c2cc3c(-c4ccc(Cl)cc4)nn(C)c3s2)o1 was read as FBA Mtb inh 14, Vc quorum ag-1 0, RecA splice inh 8, Mtb UGM inh 4, GDH-TPI counter 6 and Rv3671c protease -185.
Screening O=C(CCCSc1ccc(Cl)cc1)Nc1cc(S(=O)(=O)N2CCOCC2)ccc1O returned FBA Mtb inh -2, Vc quorum ag-1 -1, Mtb UGM inh 2, GDH-TPI counter -10 and Rv3671c protease -4.
For COc1ccc(C(=O)c2no[n+]([O-])c2C(=O)c2ccc(OC)cc2)cc1 the results were FBA Mtb inh 0, Vc quorum ag-1 -5, RecA splice inh 4, Mtb UGM inh 0, GDH-TPI counter 8 and Rv3671c protease 4.
Screening C/C(=N\Nc1nc(-c2ccc(C)cc2C)cs1)c1cc2ccccc2oc1=O returned FBA Mtb inh 6, Vc quorum ag-1 0, RecA splice inh 2, Mtb UGM inh -1, GDH-TPI counter 6 and Rv3671c protease 5.
`COc1ccccc1NC(=O)COC(=O)c1cc(C)oc1C` gave FBA Mtb inh 1, Mtb UGM inh 0, GDH-TPI counter 11, Rv3671c protease -4 and Vc quorum ag-2 inactive.
For Cc1cc2c(ncn2C)c(NS(=O)(=O)c2cc(Cl)ccc2Cl)c1C the results were FBA Mtb inh -2, Vc quorum ag-1 17*, RecA splice inh 2, Mtb UGM inh 0, GDH-TPI counter 5, Rv3671c protease -9 and Vc quorum ag-2 0.
For NC(=O)c1cc(Br)cc(C2CCCCC2)c1O the results were FBA Mtb inh 14, RecA splice inh 6, Mtb UGM inh -1, GDH-TPI counter -1, Rv3671c protease -2 and Vc quorum ag-2 inactive.
CCc1cc2c(=O)c(-c3nc4ccccc4n3C)c(C)oc2c(CN2CCOCC2)c1O was read as FBA Mtb inh 7, Vc quorum ag-1 inactive, RecA splice inh -4, Mtb UGM inh -3, GDH-TPI counter 22 and Rv3671c protease 0.
For Cc1ccc(-c2nc(CS(=O)(=O)CC(=O)NCCN3CCCC3)c(C)o2)cc1 the results were FBA Mtb inh 0, Vc quorum ag-1 inactive, RecA splice inh 2, Mtb UGM inh 1, GDH-TPI counter -4 and Rv3671c protease -1.
Screening COc1ccc(C(=O)NC2CCSC2=O)cc1 (configuration not stated) returned FBA Mtb inh -1, Vc quorum ag-1 14, RecA splice inh -5, Mtb UGM inh 1, GDH-TPI counter -2, Rv3671c protease -2 and Vc quorum ag-2 0.
`CC(C)[C@H](NC(=O)c1ccccc1F)C(=O)OCC(=O)NC1CC1` gave FBA Mtb inh 5, Vc quorum ag-1 20*, Mtb UGM inh -1, GDH-TPI counter 2, Rv3671c protease -1 and Vc quorum ag-2 0.
Cc1cnc(C(=O)OCC(=O)NC(=O)NC(C)C)cn1 was read as FBA Mtb inh 0, Vc quorum ag-1 33*, RecA splice inh 0, Mtb UGM inh -1, GDH-TPI counter -3, Rv3671c protease 2 and Vc quorum ag-2 0.
Screening O=C(Nc1ccc(S(=O)(=O)Nc2ncccn2)cc1)C1CC(=O)N(c2ccccc2)C1 (configuration not stated) returned FBA Mtb inh -4, Vc quorum ag-1 14, GDH-TPI counter -6 and Vc quorum ag-2 3.
`COC(=O)c1c(-c2ccc(S(C)(=O)=O)cc2)sc2ccc(OC)cc12` gave FBA Mtb inh 3, Vc quorum ag-1 inactive, Mtb UGM inh -3, GDH-TPI counter 13 and Rv3671c protease -4.
`CC(=O)C(CC(=O)N1CCCc2ccccc21)C(=O)Nc1ccc(F)cc1` (configuration not stated) gave FBA Mtb inh -2, Vc quorum ag-1 14, RecA splice inh 0, Mtb UGM inh 0, GDH-TPI counter 5, Rv3671c protease 4 and Vc quorum ag-2 0.
Screening Cc1cccc(NC(=O)CSc2nc(=O)n(CCN3CCOCC3)c3c2CCCC3)c1C returned FBA Mtb inh 2, Vc quorum ag-1 2, RecA splice inh -1, Mtb UGM inh -1, GDH-TPI counter 3, Rv3671c protease 1 and Vc quorum ag-2 0.
CCNC(=O)C1(C)CCCN(C(=O)c2ccc(OC)c(F)c2)C1 (configuration not stated) was read as FBA Mtb inh -2, Vc quorum ag-1 0 and GDH-TPI counter 0.
Screening CSc1nc(C)cc(OCC(=O)N2CCOCC2)n1 returned FBA Mtb inh 2, Vc quorum ag-1 32*, Mtb UGM inh -1, GDH-TPI counter -8, Rv3671c protease -1 and Vc quorum ag-2 0.
For O=S(=O)(Nc1ccc(-c2csc(-c3ccccc3)n2)cc1)c1ccccc1 the results were FBA Mtb inh 0, Vc quorum ag-1 1, RecA splice inh 5, Mtb UGM inh 0, GDH-TPI counter -6 and Rv3671c protease -182.
Screening COc1cc(/C=C/C(=O)Nc2ccc(C)cc2)cc(OC)c1OC returned FBA Mtb inh 4, Vc quorum ag-1 0, RecA splice inh 4, Mtb UGM inh 0, GDH-TPI counter 27 and Rv3671c protease -6.
Screening CCN(CC(=O)Nc1c(F)cccc1F)C(=O)C1CC(=O)N(c2ccccc2OC)C1 (configuration not stated) returned FBA Mtb inh -1, Vc quorum ag-1 12, RecA splice inh -2, Mtb UGM inh 0, GDH-TPI counter -3, Rv3671c protease -5 and Vc quorum ag-2 0.
`CCOC(=O)c1nn(C)c(=S)n(C)c1=O` gave FBA Mtb inh 3, Vc quorum ag-1 -3 and GDH-TPI counter 13.
Screening CCOC(=O)CC1C(=O)NCCN1C(=O)c1cccc(C(F)(F)F)c1 (configuration not stated) returned FBA Mtb inh 1, Vc quorum ag-1 17*, RecA splice inh 0, Mtb UGM inh -1, GDH-TPI counter 10, Rv3671c protease -3 and Vc quorum ag-2 1.
`CCN(CC)c1ccc(/C=N/NC(=O)c2c(-c3ccccc3)noc2C)cc1` gave FBA Mtb inh 15, Vc quorum ag-1 -8, Mtb UGM inh -1, GDH-TPI counter 24 and Rv3671c protease -6.
For C[C@@H]1CN([C@H](C)CO)C(=O)CCCn2cc(nn2)CO[C@H]1CN(C)C(=O)Nc1cccc2ccccc12 the results were FBA Mtb inh 14, Vc quorum ag-1 0 and GDH-TPI counter -8.
For COc1ccccc1NC(=O)CCC(=O)Nc1cc(OC)c(NC(=O)c2cccs2)cc1OC the results were FBA Mtb inh 1, Vc quorum ag-1 0, RecA splice inh 0, Mtb UGM inh 0, GDH-TPI counter 5 and Rv3671c protease 8.
